Experimental findings from PubChem BioAssay (EPA / NIEHS) are described below.

The nature of test [1]: ATG_CRE_CIS: Attagene CIS-FACTORIAL HepG2 Assay for human cAMP Responsive Element (CRE) binding protein 3 (AID 2282926). Particulars: HepG2 CRE cis-reporter, Attagene multiplexed mRNA; actives raise or lower the signal. The procedure, abridged:
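HepG2 cells transiently transfected with a multiplexed reporter library (CRE-driven unit among them) were dosed for 24 h. Reporter mRNA was quantified by RT-PCR, fluorescent labelling, HpaI digestion and capillary electrophoresis, with bidirectional fitting against DMSO baseline.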

The nature of test [2]: ATG_CMV_CIS: Attagene CIS-FACTORIAL HepG2 Assay for human CMV (Internal Marker) (AID 2282928).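 Further: endpoint acts as a background internal control marker rather than a target.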 Particulars: HepG2 CMV promoter reporter, transcription factor profiling; actives raise or lower the signal. The procedure, abridged: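 HepG2 cells transiently transfected with multiple cis-regulated reporter units; 24 h compound exposure. Reporter mRNA quantified by RT-PCR, 6-FAM primer-extension labeling, HpaI digestion and capillary electrophoresis; bidirectional fitting against DMSO baseline.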

Test [3] deals with Aryl hydrocarbon receptor (Homo sapiens) (UniProt P35869). As to the kind of experiment: ATG_Ahr_CIS: Attagene CIS-FACTORIAL HepG2 Assay for human Aryl Hydrocarbon Receptor (Ahr) (AID 2282930). Particulars: HepG2 AhR cis-factorial reporter transcription; actives raise or lower the signal. The method, boiled down: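 HepG2 cells transiently transfected with cis-element-driven multiplexed reporter transcription units; endogenous transcription factor activity measured as reporter mRNA 24 h after dosing. RT-PCR, 6-FAM labelling, HpaI digestion, capillary electrophoresis; bidirectional fitting versus DMSO baseline.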

Test [4] is described as follows: ATG_AP_1_CIS: Attagene CIS-FACTORIAL HepG2 Assay for human Activator Protein 1 (AP-1) (AID 2282931). Particulars: HepG2 Attagene cis-factorial AP-1 reporter mRNA; actives raise or lower the signal. The procedure, abridged:
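HepG2, transient cis-reporter transfection; 24 h; readout RT-PCR/CE fluorescence; DMSO baseline, gain and loss fitted.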

Test [5] can be described thus: ATG_Ets_CIS: Attagene CIS-FACTORIAL HepG2 Assay for human Erythroblast Transformation Specific (ETS) (AID 2282941). Particulars: HepG2 ETS cis-reporter transcription, actives raise or lower the signal. The method, boiled down: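 HepG2 cells transiently transfected with cis-promoter reporter transcription units were dosed for 24 h; reporter mRNA was measured by RT-PCR, 6-FAM primer extension, HpaI digestion and capillary electrophoresis, with bidirectional fitting against DMSO baseline.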

Test [6] deals with Hepatocyte nuclear factor 3-beta (Homo sapiens) (UniProt Q9Y261). As to the kind of experiment: ATG_FoxA2_CIS: Attagene CIS-FACTORIAL HepG2 Assay for human Forkhead box A2 (FOXA2) (AID 2282942). Particulars: HepG2 cis-reporter transcription factor activity, 24 h; actives raise or lower the signal. The method, boiled down: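 24 h dosing of HepG2 bearing cis-reporter constructs; mRNA readout by RT-PCR/CE fluorescence; bidirectional fit, DMSO baseline.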

A short description of test [7]: ATG_FoxO_CIS: Attagene CIS-FACTORIAL HepG2 Assay for human Forkhead box O (FoxO) (AID 2282943). Particulars: HepG2 Attagene cis-reporter, FoxO element, mRNA; actives raise or lower the signal. The procedure, abridged:
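HepG2 cells transiently transfected with cis-promoter-driven multiple reporter transcription units; 24 h after chemical dosing, reporter mRNA quantified by RT-PCR, fluorescent primer extension, HpaI digestion and capillary electrophoresis. Bidirectional fitting versus DMSO baseline.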

Test [8] can be described thus: ATG_GATA_CIS: Attagene CIS-FACTORIAL HepG2 Assay for human GATA Binding Protein (AID 2282944). Particulars: HepG2 GATA cis-element reporter, Attagene multiplex mRNA; actives raise or lower the signal. The procedure, abridged: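 After transfecting HepG2 cells with multiple cis-regulated reporter units, chemicals are dosed for 24 h; isolated RNA undergoes RT-PCR and fluorescent labeling before capillary electrophoresis, with activity expressed against DMSO.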

The target of test [9] is Hypoxia-inducible factor 1-alpha (Homo sapiens) (UniProt Q16665). As to the kind of experiment: ATG_HIF1a_CIS: Attagene CIS-FACTORIAL HepG2 Assay for human Hypoxia Inducible Factor 1 (HIF1A) (AID 2282951). Particulars: HepG2 Attagene cis-factorial HIF1a reporter transcription; actives raise or lower the signal. The method, boiled down:
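After 24 h chemical exposure of reporter-transfected HepG2 cells, reporter cDNA was PCR-amplified, labelled by 6-FAM primer extension (2 min 95 C, 20 s 68 C, 10 min 72 C), HpaI-cut (2 h, 37 C) and analysed by CE.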

The target of test [10] is Hepatocyte nuclear factor 6 (Homo sapiens) (UniProt Q9UBC0). As to the kind of experiment: ATG_HNF6_CIS: Attagene CIS-FACTORIAL HepG2 Assay for human Hepatocyte Nuclear Factor 6 (HNF6) (AID 2282952). Particulars: HepG2 Attagene cis-factorial HNF6 reporter transcription; actives raise or lower the signal. The method, boiled down: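 HepG2 cells transiently transfected with cis-element-driven multiple reporter transcription units, dosed 24 h; reporter mRNA quantified by RT-PCR, FAM primer extension, HpaI digestion and capillary electrophoresis; bidirectional fit versus DMSO baseline.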

The target of test [11] is Heat shock factor protein 1 (Homo sapiens) (UniProt Q00613). As to the kind of experiment: ATG_HSE_CIS: Attagene CIS-FACTORIAL HepG2 Assay for human Heat Shock Transcription Factor 1 (HSE) (AID 2282953). Particulars: HepG2 HSE cis-reporter, Attagene RNA transcription; actives raise or lower the signal. The method, boiled down:
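Endogenous transcription factor activity captured via cis-promoter reporter units transfected into HepG2; treatment lasted 24 h. Fluorescence intensity of reporter fragments analysed with bidirectional curve fitting, DMSO baseline.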

Test [12] addresses Paired box protein Pax-6 (Homo sapiens) (UniProt P26367). As to the kind of experiment: ATG_Pax6_CIS: Attagene CIS-FACTORIAL HepG2 Assay for human Paired Box 6 (PAX6) (AID 2282956). Particulars: HepG2 CIS-FACTORIAL PAX6 reporter transcription, RNA readout; actives raise or lower the signal. The method, boiled down: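 HepG2 cells transiently transfected with multiplexed cis-promoter reporter units (endogenous TF activity) were dosed for 24 h. Reporter mRNA was quantified by RT-PCR, 6-FAM labeling, HpaI digestion and capillary electrophoresis; bidirectional fitting versus DMSO baseline.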

Test [13] can be described thus: ATG_SREBP_CIS: Attagene CIS-FACTORIAL HepG2 Assay for human Sterol Regulatory Element Binding (SREBP) (AID 2282962). Particulars: HepG2 Attagene cis-factorial SREBP reporter, mRNA; actives raise or lower the signal. The method, boiled down: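 HepG2 cells transiently transfected with multiplexed cis-element reporter units report endogenous transcription factor activity. After 24 h of chemical exposure, reporter mRNA was quantified by RT-PCR, 6-FAM labelling, HpaI digestion and capillary electrophoresis; bidirectional fits used DMSO as baseline.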

A short description of test [14]: ATG_VDRE_CIS: Attagene CIS-FACTORIAL HepG2 Assay for human Vitamin D Receptor Element (VDRE) (AID 2282968). Particulars: HepG2 VDRE cis-reporter transcription, actives raise or lower the signal. The method, boiled down:
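HepG2 cells transiently transfected with cis-element reporter units, dosed 24 h; reporter mRNA measured by RT-PCR, 6-FAM labeling, HpaI digestion and capillary electrophoresis. Activity fitted bidirectionally against DMSO baseline.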

Test [15] can be described thus: ATG_NRF2_ARE_CIS: Attagene CIS-FACTORIAL HepG2 Assay for human Nuclear Factor Erythroid 2 Related Factor 2 (NFR2) response to Antioxidant Response Elements (ARE) (AID 2282992). Particulars: HepG2 Attagene ARE/NRF2 reporter, transcription factor activity; actives raise or lower the signal. The method, boiled down: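 HepG2 cells transiently transfected with multiplexed cis-regulated reporter transcription units measure endogenous transcription factor activity. Reporter mRNA at 24 h is quantified by RT-PCR, fluorescent labelling and capillary electrophoresis, with bidirectional fitting relative to DMSO.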

For test [16], the target named is Cellular tumor antigen p53 (Homo sapiens) (UniProt P04637). Briefly: ATG_p53_CIS: Attagene CIS-FACTORIAL HepG2 Assay for human p53 Transcription Factor (AID 2282994). Particulars: HepG2 p53 cis-element reporter, Attagene mRNA; actives raise or lower the signal. The method, boiled down: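 HepG2 cells transiently transfected with multiplexed cis-regulated reporter transcription units read endogenous TF activity. After 24 h compound exposure, reporter mRNA was quantified by RT-PCR, fluorescent labelling, HpaI digestion and capillary electrophoresis; bidirectional fits versus DMSO baseline.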

A short description of test [17]: ATG_BRE_CIS: Attagene CIS-FACTORIAL HepG2 Assay for human Bone Morphogenetic Protein (BMP) Response Element (BRE) (AID 2282933). Particulars: HepG2 BMP response element reporter, Attagene transcription factor profiling; actives raise or lower the signal. The method, boiled down:
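Multiplexed cis-reporter assay, HepG2, 24 h exposure. mRNA from reporter units quantified via RT-PCR/CE; DMSO baseline; bidirectional curve fit.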

Test [18] is described as follows: ATG_MRE_CIS: Attagene CIS-FACTORIAL HepG2 Assay for human Metal Responsive Element (MRE) (AID 2282954). Particulars: HepG2 MRE cis-reporter transcription, Attagene multiplex; actives raise or lower the signal. The procedure, abridged: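 HepG2 cells transiently transfected with multiple cis-element reporter units measure endogenous MTF1-driven transcription. After 24 h compound exposure, reporter mRNA is quantified by RT-PCR with 6-FAM labelling, HpaI digestion and capillary electrophoresis; bidirectional fits versus DMSO.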

A short description of test [19]: ATG_NF_kB_CIS: Attagene CIS-FACTORIAL HepG2 Assay for human Nuclear Factor Kappa B (NF-kB) (AID 2282991). Particulars: HepG2 Attagene cis-factorial NF-kB reporter mRNA; actives raise or lower the signal. The procedure, abridged: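 Fluorescence of labelled RT-PCR products separated by capillary electrophoresis gives reporter mRNA levels from transfected HepG2 cells exposed 24 h; values are fitted in both directions relative to DMSO.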

Test [20] is described as follows: ATG_XTT_Cytotoxicity: Cytotoxicity Assessment in the Attagene TRANS-FACTORIAL HepG2 Assay (AID 2283584; active means hit-call score of the fitted dose curve at least 0.9, where 1 is the maximum). The procedure, abridged:
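HepG2 human liver cells, transiently transfected with multiple GAL4-UAS reporter units, were dosed and read at 24 h by XTT as cell number. Loss of signal was fitted relative to DMSO negative control baseline.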

Molecules are shown by their SMILES. Inconclusive results are not listed. Activity calls are given as the source filed them. How the source made its calls, unless noted: active means hit-call score of the fitted dose curve at least 0.9, where 1 is the maximum; inactive means score below 0.9.

Heat shock factor protein 1 (Homo sapiens), sequence (Q00613 whole entry, looked up, the tested form may be a part): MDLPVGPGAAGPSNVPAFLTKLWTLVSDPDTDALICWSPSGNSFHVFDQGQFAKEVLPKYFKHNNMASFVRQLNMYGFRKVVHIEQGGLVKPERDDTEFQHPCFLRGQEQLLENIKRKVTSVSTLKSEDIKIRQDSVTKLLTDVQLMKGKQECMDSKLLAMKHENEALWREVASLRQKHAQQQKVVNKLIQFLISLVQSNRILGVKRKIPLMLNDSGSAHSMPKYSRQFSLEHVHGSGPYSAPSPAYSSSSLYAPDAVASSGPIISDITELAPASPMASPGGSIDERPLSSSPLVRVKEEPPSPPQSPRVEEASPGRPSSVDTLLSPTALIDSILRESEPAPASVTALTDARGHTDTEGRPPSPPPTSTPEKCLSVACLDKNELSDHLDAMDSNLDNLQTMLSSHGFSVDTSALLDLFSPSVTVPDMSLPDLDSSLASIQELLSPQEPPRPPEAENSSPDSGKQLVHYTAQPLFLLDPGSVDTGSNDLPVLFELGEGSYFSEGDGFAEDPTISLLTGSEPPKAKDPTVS
Hypoxia-inducible factor 1-alpha (Homo sapiens), sequence (Q16665 whole entry, looked up): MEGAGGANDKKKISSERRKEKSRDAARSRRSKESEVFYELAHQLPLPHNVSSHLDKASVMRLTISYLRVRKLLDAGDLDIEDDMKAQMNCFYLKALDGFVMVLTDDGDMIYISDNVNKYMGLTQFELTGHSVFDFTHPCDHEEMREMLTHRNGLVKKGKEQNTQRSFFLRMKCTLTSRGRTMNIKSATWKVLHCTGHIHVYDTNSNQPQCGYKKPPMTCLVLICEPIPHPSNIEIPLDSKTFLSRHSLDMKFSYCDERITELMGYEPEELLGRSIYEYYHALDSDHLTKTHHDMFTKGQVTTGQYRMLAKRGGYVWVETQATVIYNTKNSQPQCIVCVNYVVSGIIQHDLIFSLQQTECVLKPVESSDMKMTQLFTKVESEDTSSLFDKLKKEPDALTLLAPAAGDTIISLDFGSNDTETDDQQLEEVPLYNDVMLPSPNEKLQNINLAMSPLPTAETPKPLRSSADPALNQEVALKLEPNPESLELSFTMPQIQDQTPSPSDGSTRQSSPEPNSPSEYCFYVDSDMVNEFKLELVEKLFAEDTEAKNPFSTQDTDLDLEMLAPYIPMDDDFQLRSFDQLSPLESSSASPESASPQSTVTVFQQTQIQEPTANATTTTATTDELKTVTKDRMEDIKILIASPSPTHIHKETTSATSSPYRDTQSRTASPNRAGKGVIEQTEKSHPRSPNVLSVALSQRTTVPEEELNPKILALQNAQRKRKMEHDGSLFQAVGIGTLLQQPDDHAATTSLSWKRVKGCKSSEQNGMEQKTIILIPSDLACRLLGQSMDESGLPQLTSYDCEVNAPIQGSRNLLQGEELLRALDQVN
Paired box protein Pax-6 (Homo sapiens), sequence (P26367 whole entry, looked up): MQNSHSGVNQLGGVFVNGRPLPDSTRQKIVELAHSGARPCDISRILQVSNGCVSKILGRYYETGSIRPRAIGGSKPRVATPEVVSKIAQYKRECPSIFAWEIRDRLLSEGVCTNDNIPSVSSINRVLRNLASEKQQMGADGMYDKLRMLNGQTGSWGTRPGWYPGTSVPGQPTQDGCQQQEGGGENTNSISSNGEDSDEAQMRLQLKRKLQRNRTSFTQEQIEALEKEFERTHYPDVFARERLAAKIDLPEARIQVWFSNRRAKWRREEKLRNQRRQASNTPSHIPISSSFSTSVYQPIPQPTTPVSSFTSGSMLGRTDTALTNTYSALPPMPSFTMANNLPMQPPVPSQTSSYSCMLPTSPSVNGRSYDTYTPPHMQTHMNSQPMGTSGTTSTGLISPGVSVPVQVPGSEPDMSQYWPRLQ
Cellular tumor antigen p53 (Homo sapiens), sequence (P04637 whole entry, looked up): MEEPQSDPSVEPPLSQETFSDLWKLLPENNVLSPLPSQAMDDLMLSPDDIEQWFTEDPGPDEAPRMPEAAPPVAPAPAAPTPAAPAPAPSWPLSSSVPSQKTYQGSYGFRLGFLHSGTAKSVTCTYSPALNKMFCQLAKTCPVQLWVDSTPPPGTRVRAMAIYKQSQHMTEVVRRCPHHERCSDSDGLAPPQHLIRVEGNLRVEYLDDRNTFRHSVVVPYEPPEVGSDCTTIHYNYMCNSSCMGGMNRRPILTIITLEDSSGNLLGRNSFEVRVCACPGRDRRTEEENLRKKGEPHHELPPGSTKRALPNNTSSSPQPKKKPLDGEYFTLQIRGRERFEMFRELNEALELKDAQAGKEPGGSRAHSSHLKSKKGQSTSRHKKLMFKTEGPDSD
Hepatocyte nuclear factor 3-beta (Homo sapiens), sequence (Q9Y261 whole entry, looked up): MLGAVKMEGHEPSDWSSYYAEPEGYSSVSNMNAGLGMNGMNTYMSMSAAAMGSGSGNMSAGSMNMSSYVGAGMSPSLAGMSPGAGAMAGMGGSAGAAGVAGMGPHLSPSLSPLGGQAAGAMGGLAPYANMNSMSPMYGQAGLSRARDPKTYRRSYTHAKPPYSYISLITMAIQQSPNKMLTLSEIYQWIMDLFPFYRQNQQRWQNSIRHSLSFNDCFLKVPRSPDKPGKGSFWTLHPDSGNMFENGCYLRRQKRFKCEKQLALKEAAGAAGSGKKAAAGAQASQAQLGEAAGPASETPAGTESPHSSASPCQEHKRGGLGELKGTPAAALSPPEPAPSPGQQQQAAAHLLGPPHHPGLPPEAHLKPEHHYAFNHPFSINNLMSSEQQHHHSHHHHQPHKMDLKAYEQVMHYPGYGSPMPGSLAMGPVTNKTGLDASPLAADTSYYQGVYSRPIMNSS
Aryl hydrocarbon receptor (Homo sapiens), sequence (P35869 whole entry, looked up): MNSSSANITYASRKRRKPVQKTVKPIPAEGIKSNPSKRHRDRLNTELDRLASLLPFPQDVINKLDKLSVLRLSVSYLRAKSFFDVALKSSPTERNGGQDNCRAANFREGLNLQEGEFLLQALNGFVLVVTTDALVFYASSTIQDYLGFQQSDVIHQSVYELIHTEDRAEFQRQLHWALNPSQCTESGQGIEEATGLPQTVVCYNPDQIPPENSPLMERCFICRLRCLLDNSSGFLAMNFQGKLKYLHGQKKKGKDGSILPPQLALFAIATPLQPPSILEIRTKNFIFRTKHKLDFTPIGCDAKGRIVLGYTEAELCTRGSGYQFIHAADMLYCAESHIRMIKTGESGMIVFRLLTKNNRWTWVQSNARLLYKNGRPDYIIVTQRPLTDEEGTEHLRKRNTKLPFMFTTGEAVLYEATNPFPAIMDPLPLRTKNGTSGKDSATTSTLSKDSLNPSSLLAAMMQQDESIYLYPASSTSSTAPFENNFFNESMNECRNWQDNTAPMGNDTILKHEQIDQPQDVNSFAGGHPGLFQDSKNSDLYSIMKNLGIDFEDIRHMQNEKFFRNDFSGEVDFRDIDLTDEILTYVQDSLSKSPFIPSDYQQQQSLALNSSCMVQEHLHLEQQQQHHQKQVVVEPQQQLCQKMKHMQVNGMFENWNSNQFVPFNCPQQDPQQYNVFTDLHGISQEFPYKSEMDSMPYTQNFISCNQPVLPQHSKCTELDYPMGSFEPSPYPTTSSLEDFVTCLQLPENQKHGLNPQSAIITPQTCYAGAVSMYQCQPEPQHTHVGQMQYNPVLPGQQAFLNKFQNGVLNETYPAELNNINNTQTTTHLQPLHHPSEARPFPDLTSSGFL
Hepatocyte nuclear factor 6 (Homo sapiens), sequence (Q9UBC0 whole entry, looked up): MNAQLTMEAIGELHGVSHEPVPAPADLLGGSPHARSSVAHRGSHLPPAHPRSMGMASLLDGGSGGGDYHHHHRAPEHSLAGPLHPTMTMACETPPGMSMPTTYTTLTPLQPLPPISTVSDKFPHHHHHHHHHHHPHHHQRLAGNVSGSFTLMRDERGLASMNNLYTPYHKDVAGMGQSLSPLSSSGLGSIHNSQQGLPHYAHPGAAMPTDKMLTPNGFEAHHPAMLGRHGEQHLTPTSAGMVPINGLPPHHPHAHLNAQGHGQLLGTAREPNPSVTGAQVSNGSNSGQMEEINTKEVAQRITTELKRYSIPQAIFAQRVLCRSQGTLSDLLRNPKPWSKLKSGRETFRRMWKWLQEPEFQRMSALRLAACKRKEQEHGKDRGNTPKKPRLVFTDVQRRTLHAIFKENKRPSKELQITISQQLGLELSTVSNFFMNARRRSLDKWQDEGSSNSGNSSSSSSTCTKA

Turning to `[CH3][Sn]([Cl])([Cl])[Cl]`, the compound was classed as inactive in test [1], in test [2], in [3], in [4], in [5] and in [6]. In addition, the outcome in test [7], in test [8], in test [9], in test [10], in test [11] and in [12] was inactive. Further, the compound was called inactive in test [13], in [14] and in test [16]. The AC50 in test [15] was 57.6 µM (active).
As to `CCCOC(=O)c1ccccc1C(=O)OCCC`, the call in test [1], in [2], in test [3], in test [17], in [5] and in test [6] was inactive. For the same compound, the compound was called inactive in test [7], in [9], in test [10], in test [11], in test [18] and in [12]. Further, the call in test [13], in test [19], in [15], in test [16] and in [20] was inactive.
As to `N#Cc1cccc(C#N)c1`, the compound was called inactive in test [1], in [2], in test [3], in test [17], in test [7] and in test [8]. The compound was called inactive in [9], in test [10], in test [11], in [18], in test [12] and in test [13]. Further, the outcome in test [14], in test [19], in test [15], in test [16] and in test [20] was inactive.
Take `C=C(Cl)Cl`: the call in test [1], in test [2], in [4], in test [17], in test [5] and in [6] was inactive. Also, the compound was classed as inactive in [7], in [8], in [9], in [10], in [11] and in test [18]. The compound was classed as inactive in test [12], in test [13], in [15], in test [16] and in [20].
